High-throughput results as filed in PubChem BioAssay.
Cruzain Triton = inhibitors of Trypanosoma cruzi cruzain with detergent | P25779 | purified cruzain, Z-FR-AMC fluorescence, 0.01% Triton | Potency, µM, for the others: max response, negative = inhibition, hits mostly inhibitors | 0.43% of 200,000 active | AID 1478;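 also: plate controls were neutral wells for no effect and buffer without enzyme for full effect; nearly all actives have a fitted effect of over 40% in size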
Target sequence (P25779 123-467 limits assumed): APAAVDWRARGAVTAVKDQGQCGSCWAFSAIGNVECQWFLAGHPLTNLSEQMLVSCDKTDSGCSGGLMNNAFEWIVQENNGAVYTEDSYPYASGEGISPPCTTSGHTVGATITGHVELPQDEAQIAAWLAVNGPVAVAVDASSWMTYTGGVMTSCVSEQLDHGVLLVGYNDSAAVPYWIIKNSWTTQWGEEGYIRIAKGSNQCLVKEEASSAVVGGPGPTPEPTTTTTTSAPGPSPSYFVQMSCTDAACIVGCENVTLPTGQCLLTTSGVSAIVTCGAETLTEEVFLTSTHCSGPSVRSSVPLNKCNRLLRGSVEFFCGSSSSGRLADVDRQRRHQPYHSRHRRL
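Detergent-containing arm of a paired screen for aggregation-based inhibition: 0.01% Triton X-100 present. Cruzain at 1.5 nM cleaved 2 uM Z-FR-AMC at pH 5.5 with 5 mM DTT; AMC fluorescence gain over 60 s measured activity.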
Cruzain noTriton = cruzain (T. cruzi) inhibition without detergent. P25779. purified cruzain, Z-FR-AMC fluorescence, no detergent. Potency, µM, for the others: max response, negative = inhibition, actives largely listed as inhibitors. 2.3% of 200,000 active. AID 1476;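 also: plate controls were enzyme without inhibitor for no effect and buffer without enzyme for full effect; nearly all actives have a fitted effect of over 40% in size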
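Detergent-free condition (0.00005% Triton X-100) in acetate buffer pH 5.5 with DTT. 1.5 nM enzyme and compound were pre-mixed 15 min, then 2 uM Z-FR-AMC substrate added; reaction progress from fluorescence change between first and third reads (60 s).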
Starred values were filed as active, the others as inactive; ? = inconclusive. The list is not random: actives were taken first. Their share in the collection is about 2.4%. Calls follow the shape of the dose curve; as a rule, active = well fitted curve in the direction sought with a large enough effect; inconclusive = small, poorly fitted or top-dose-only effect, or another doubt; inactive = no such curve, though single readings can be large; an effect the other way counts as inactive or inconclusive. Potency is read from the fitted curve at half-maximal effect.

SMILES	Cruzain Triton	Cruzain noTriton
Cc1nn(-c2ccccc2)c2sc(C(=O)Nc3cccc(Br)c3)cc12	-2%	20µM*
Cc1[nH]n(-c2ccccc2)c(=O)c1C(C[N+](=O)[O-])c1ccc(Cl)cc1 (configuration not stated)	-9%	4%
CCOC(=O)c1ccc(NC(=O)CS(=O)(=O)Cc2nc(-c3ccc(C)cc3)oc2C)cc1	-5%	-13%
CCCCc1c(O)nc(SCC(=O)Nc2ccc3c(c2)CCC3)[nH]c1=O	-17%	20µM*
CCc1ccc(OCC(=O)NCCN(C)C)c(Br)c1	-1%	-3%
COc1ccc(C2/C=C\CC(NC(=O)OCC3c4ccccc4-c4ccccc43)CC(=O)N2Cc2cccc(F)c2)cc1 (configuration not stated)	1%	?
O=C(NC(Nc1ncc(S(=O)(=O)c2ccc([N+](=O)[O-])cc2)s1)(C(F)(F)F)C(F)(F)F)c1ccc(Cl)cc1	-9%	3%
O=C(CSc1nc2ccccc2c(=O)n1Cc1ccco1)NCc1ccco1	-6%	-27%
CCc1ccc(-n2nc(C)c3c(C(=O)Nc4cc(C)c(Cl)cc4OC)cc(C)nc32)cc1	-1%	-5%
Cc1ccc(CNC(=O)Cn2c(=O)n(Cc3ccccc3)c(=O)c3sc4ccccc4c32)cc1	-1%	5%
CCCCCOc1ccc(N2C(=O)CC(N(O)c3ccccc3)C2=O)cc1 (configuration not stated)	-1%	25µM*
COc1ccc(NC(=O)C(=O)NCCC2=CCCCC2)c(OC)c1	2%	3%
COc1ccc(C2c3c(ccc4ccccc34)Oc3ncn4nc(Cc5ccccc5)nc4c32)cc1OC (configuration not stated)	-2%	?
Cc1cccc(NCc2nnc3n2CCCCC3)c1C	2%	4%
CCCC(=O)Nc1sc(C)c(-c2ccc(C(C)CC)cc2)c1C#N (configuration not stated)	9%	7.9µM*
COc1ccc(Nc2sc(C(=O)c3ccccc3)c(N)c2C(=O)Nc2cc(C)ccc2C)c(OC)c1	-1%	10µM*
O=S(=O)(c1ccc2[nH]c3c(c2c1)CCCCC3)N1CCN(c2cccc(Cl)c2)CC1	-1%	7.9µM*
COc1ccc(CCNc2oc(/C=C/c3ccc(OC)c(OC)c3)nc2C#N)cc1	-25%	16µM*
COc1ccc(C)cc1NC(=O)CN1CCN(S(=O)(=O)c2ccc(Cl)cc2)CC1	-2%	25%
CCn1c2ccccc2c2cc(NC(=O)CSc3nnc(-c4cccc(F)c4)o3)ccc21	-10%	?
N#Cc1ccc(-c2cccnc2)nc1SCC(=O)Nc1sc2c(c1C#N)CCC2	3%	-1%
CCCN(c1ccc(C(C)C)cc1)S(=O)(=O)c1ccc2c(c1)CCN2C(=O)CC	-1%	-4%
CCOc1ccccc1NC(=O)c1ccccc1-c1nc(-c2ccccc2)no1	-1%	4%
NCCC[C@@H](CC(=O)N[C@@H]1CCNC[C@H]1C(=O)N[C@H](CC(=O)N[C@@H](CCC(=O)O)CC(=O)O)Cc1c[nH]c2ccccc12)NC(=O)C[C@H](Cc1c[nH]c2ccccc12)NC(=O)[C@@H]1CNCC[C@H]1N	3%	-3%
COC(=O)c1c(NC(=O)c2ccc(C)c(S(=O)(=O)Nc3ccccc3C)c2)sc2c1CCCC2	1%	7.9µM*
SMILES	Cruzain Triton	Cruzain noTriton
Cc1cccc(CN2C(=O)c3ccccc3Sc3ccc(C(=O)NCCc4ccccc4)cc32)c1	1%	?
O=c1cc(CN2CCN(c3ccccc3)CC2)c2cc(O)c(-c3ccccc3)cc2o1	-2%	10µM*
COCCNC(=O)c1cnn(-c2ccc(C)cc2C)c1C1CCN(C(=O)OC(C)(C)C)CC1	-1%	?
COc1ccc(C2Nc3ccccc3C(=O)N2Cc2ccco2)cc1CN1C(=O)c2ccccc2C1=O (configuration not stated)	-1%	?
COC(=O)c1ccccc1NC(=O)C1=CC(c2ccc(C)cc2)=NS(=O)(=O)N1C	-4%	?
CCNc1ccc(C(=O)OCC(=O)c2cc(C)n(Cc3ccc4c(c3)OCO4)c2C)cc1[N+](=O)[O-]	-3%	16µM*
N#Cc1nc(-c2ccc(COc3ccc(Cl)cc3)o2)oc1N1CCCCC1	-1%	3%
Cc1nc2ccc(S(=O)(=O)N(C)CC(=O)Nc3ccc(C(C)C)cc3)cc2s1	0%	?
CC(NC(=O)COC(=O)c1cc(NS(=O)(=O)c2ccc(Cl)c([N+](=O)[O-])c2)ccc1O)C1CC2CCC1C2 (configuration not stated)	-10%	6.3µM*
c1ccc2[nH]c(CSc3ncnc4c3oc3ccccc34)nc2c1	?	16µM*
Cc1cc(C(=O)CSc2nn3c(=O)c(C(C)(C)C)nnc3s2)c(C)n1-c1ccc(F)cc1	2%	13µM*
Cc1ccc2nc(NC(=O)C3CCN(S(=O)(=O)c4cccc5nsnc45)CC3)sc2c1	-6%	?
O=C(CN1CCN(CCN2C(=O)c3cccc4cccc(c34)C2=O)CC1)c1ccc(F)cc1	-28%	?
Cc1ccc(NC(=O)CCn2c(=O)oc3ccccc32)cc1	1%	-3%
CC1CCc2c(sc(NC(=O)Cn3nc(C(F)(F)F)c4c3CCCCC4)c2C#N)C1 (configuration not stated)	2%	20µM*
O=C(Nc1cccc(Cl)c1)Nc1nnc(CSCCOc2ccc(Cl)cc2)s1	-4%	?
O=C(Nc1ncc(Cc2cccc(Cl)c2)s1)C1CCCO1 (configuration not stated)	-3%	-4%
COc1ccc(C)cc1NC(=O)C1CCN(S(=O)(=O)c2ccc3[nH]c4c(c3c2)CCCCC4)CC1	-1%	16µM*
CCCCNc1nc(C)nc2c1nc(-c1ccccc1)n2CCN(C)C	-10%	-1%
c1ccc(C(c2cccc3c2ccc2ccccc23)[C@H](c2ccccc2)c2cccc3c2ccc2ccccc23)cc1 (some centres not stated)	2%	4µM*
O=C(O)C(S)[C@@H](S)C(=O)O (some centres not stated)	-15%	-11%
Cc1ccc(C(=O)NCC(=O)OCc2cc(=O)n3c(C)csc3n2)cc1	-8%	-11%
CCC(=O)N1CCc2cc(Br)cc(S(=O)(=O)CCC(=O)N3CCN(c4cccc(C(F)(F)F)c4)CC3)c21	0%	-3%
CCOc1ccc(-c2nn(-c3ccccc3)cc2/C=C2\SC(N)=NC2=O)cc1C	-1%	8%
O=C(CSc1nnc(SCc2cccc3ccccc23)s1)N/N=C/c1c[nH]c2ccccc12	-4%	1%
SMILES	Cruzain Triton	Cruzain noTriton
CCCC(=O)C1=C(c2cccc(OC)c2)N(C(=O)CCC)n2c(C)nnc2S1	-9%	?
O=C(Cn1c2ccccc2c(=O)c2ccccc21)N/N=C/c1ccc(N2CCCC2)c([N+](=O)[O-])c1	-11%	?
COC(=O)c1sccc1NC(=O)c1cc(-c2ccc(C)cc2)nc2ccccc12	-4%	?
COc1ccc(OC)c(CNC(=O)C2CCCCN2S(=O)(=O)c2ccc(F)cc2)c1 (configuration not stated)	-2%	3%
COC(=O)c1ccccc1NC(=O)c1ccc(COc2cccc3ccccc23)o1	-1%	16µM*
CS(=O)(=O)n1nc(-c2ccco2)nc1NCc1ccccc1Cl	-5%	-3%
Cc1ccc(CNC(=O)c2cc3c(=O)n(C)c4ccccc4c3n2C)cc1	10%	?
CCCCOc1cccc(C(=O)N(Cc2cccs2)c2ccc(OC)cc2)c1	-8%	-9%
N#Cc1nc(-c2ccco2)oc1N1CCN(C(c2ccccc2)c2ccccc2)CC1	-13%	?
CCOc1ccc(NC(=O)c2ccc3c(c2)c(C)c(C)n3Cc2ccc(F)cc2)cc1	2%	25µM*
O=C(CCc1nc2ccccc2c(=O)[nH]1)OCC(=O)c1ccc(C2CCCCC2)cc1	-5%	16µM*
Cc1ccc(S(=O)(=O)CC(=O)Nc2nc3c(C)cc(C)cc3s2)cc1	-7%	13µM*
